# TIM10 inh = growth inhibitors of TIM10 yeast strain; S. cerevisiae TIM10 strain growth, BacTiter-Glo luminescence, 24 h; inhibition, % at 10 µM; 330,000 compounds, 1.4% hits;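 active means inhibition of 40% or more at the single tested concentration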;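 further: wild-type TIM10 isogenic control strain grown at permissive 25 °C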
# NALP3 yeast inh = inhibitors of NALP3 inflammasome in yeast; 330,000 compounds, 0.39% hits; Yeast reconstituted NLRP3/ASC/caspase-1, beta-gal luminescence, 24 h; inhibition, % at 10 µM;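 active means inhibition of 50% or more; inactive means inhibition below 50%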;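 further: plate controls were induced DMSO wells for no effect and uninduced yeast grown without galactose for full effect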
# NALP1 inh = NALP1 inhibition; S. cerevisiae NALP1/ASC/caspase-1 growth, X-gal OD620, 72 h; inhibition, % at 10 µM; 280,000 compounds, 0.61% hits; AID 2071; in the data active means inhibition mostly above about 24%, no sharp cut-off; inactive means mostly below about 32%
# tim23-1 inh = tim23-1 yeast growth inhibition; S. cerevisiae tim23-1 growth, BacTiter-Glo luminescence, 24 h; inhibition, % at 20 µM; 330,000 compounds, 1.3% hits; AID 463212;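 active means growth inhibition of the mutant yeast at or above 50%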;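 further: temperature-sensitive mutant grown at 25 °C; plate controls were DMSO-treated mutant yeast for no effect and medium wells lacking yeast for full effect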
# tim10-1 inh = growth inhibitors of tim10-1 mutant yeast; S. cerevisiae tim10-1 ts strain growth, BacTiter-Glo, 24 h; inhibition, % at 20 µM; 330,000 compounds, 2.2% hits;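 active means inhibition of at least 40%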;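 further: mutant grown at 25 °C; 0% = DMSO wells with yeast and 100% = wells holding no yeast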
# tim10-1 confirm = confirmation of tim10-1 mutant yeast growth inhibitors; inhibition, % at 20 µM; S. cerevisiae tim10-1 ts strain growth, BacTiter-Glo, 24 h; 7,400 compounds, 56% hits; shares compounds with tim10-1 inh;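 active means inhibition of yeast growth at or above a set limit in either of two repeat tests at 20 µM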;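 further: tim10-1 mutant grown at permissive 25 °C to find synthetic lethal compounds; 0% = DMSO yeast wells and 100% = medium wells without yeast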
# Numbers without * were called inactive; nt = no result given. Most compounds without a hit are left out; they make up all but 4.1% or so of the library.
SMILES,TIM10 inh,NALP3 yeast inh,NALP1 inh,tim23-1 inh,tim10-1 inh,tim10-1 confirm
N#CC1=C(N)SC(N)=C(C#N)C1CCC1CCCCC1,16,-2,-6,11,29,nt
COc1cnc(-c2ccccn2)nc1Oc1cccc(C(F)(F)F)c1,21,29,7,38,44*,22
O=C(Nc1ccc2c(c1)OCO2)c1cccc2c1C(=O)N(Cc1cccnc1)C2,35,10,0,20,43*,34*
COc1ccc(C(=O)Nc2cc(C(=O)O)cc(C(=O)O)c2)cc1Cl,-2,1,6,2,6,nt
CC(C)c1ccc(/C=C2\SC(=O)N(CC(=O)NCCCn3ccnc3)C2=O)cc1,4,9,-28,-18,-53,nt
COC(=O)NNC(=S)Nc1ccc(Br)cc1,-7,19,3,3,2,nt
Cn1c(=O)c2c(SCc3cccnc3)nc(CC(C)(C)C)nc2n(C)c1=O,-11,7,-21,48,23,nt
CCOc1cccc(C(=O)NC(=S)Nc2cccnc2)c1,-9,11,17,18,19,nt
CN1C/C(=C\c2ccc(N3CCOCC3)cc2)C(=O)/C(=C/c2ccc(N3CCOCC3)cc2)C1,0,8,45,16,31,nt
COc1ccc(S(=O)(=O)n2c([N+](=O)[O-])cnc2C)c(C)c1C,-7,20,5,10,-3,nt
Cc1cc(=O)[nH]c(N=N/C(=N/Nc2ccc(O)cc2)c2ccccc2)n1,13,31,12,42,50*,38*
O=C(NN=C1CCCC1)C1COc2ccccc2O1 (stereo not given),0,5,-16,8,-1,nt
COc1cc(C2/C(=C(\O)c3cc(C)ccc3C)C(=O)C(=O)N2CCN(C)C)ccc1O (stereo not given),7,4,13,9,10,nt
Cc1nn(Cc2ccc(Cl)cc2)c(C)c1NC(=O)c1noc2c1CCCCC2,35,12,10,38,43*,44*
COc1ccc(S(=O)(=O)N2CCN(c3ccccc3OC)CC2)cc1,9,9,-6,40,43*,34*
COc1cccc(/C=N/NC(=O)C[n+]2ccccc2)c1O,21,9,36,4,15,nt
Cc1cccc(Oc2coc3cc(OC(=O)c4cncc(Br)c4)ccc3c2=O)c1,18,13,38,10,8,nt
C=CCc1ccc(O)c(-c2cc(CC=C)ccc2O)c1,30,6,5,31,43*,45*
Cc1nn(CC(=O)OCC(=O)c2ccccc2)c(C)c1[N+](=O)[O-],-4,-6,nt,11,4,nt
CCOC(=O)c1cc(C)n(-c2ccc(OC)c(OC)c2)c1C,17,-1,3,15,47*,10
O=C(Nc1ccccc1N1CCCCC1)c1ccc([N+](=O)[O-])o1,34,27,nt,29,51*,51*
Cc1cc(C)cc(C(=O)NCCC(=O)N2CCC3(CC2)NCCc2[nH]cnc23)c1,-7,7,6,-17,-5,nt
COc1ccc(NC(=O)C2CCC(=O)N2C(=O)OCc2ccccc2)cc1 (stereo not given),-2,21,21,4,10,nt
COc1cc2c(cc1OC)CN(C1CCCN(Cc3cc(Cl)ccc3O)C1)CC2 (stereo not given),6,9,10,-7,-5,nt
Cc1ccc(NC(=O)c2cccc(OC(F)F)c2)c(OC(F)F)c1,16,30,37,30,32,nt
SMILES,TIM10 inh,NALP3 yeast inh,NALP1 inh,tim23-1 inh,tim10-1 inh,tim10-1 confirm
Cc1cccc(C(CC(=O)N2CCCCC2)c2ccccc2)c1O (stereo not given),0,21,10,24,22,nt
CN1/C(=C\C=N\O)C(C)(C)c2ccccc21,24,14,4,7,20,nt
CCOC(=O)c1sc(-c2ccc(F)cc2)cc1N,27,-41,-30,45,42*,39*
CCOC(=O)c1oc2nc(CC(C)C)c3c(c2c1N)CCC3,38,-7,-3,46,40*,18
Cc1ccc(-c2noc(CN3CCN(C(c4ccccc4)c4ccccc4)CC3)n2)cc1,37,4,1,24,41*,19
O=C1CC(N2CCCN(C3CC(=O)N(c4ccc(F)cc4)C3=O)CC2)C(=O)N1c1ccc(F)cc1 (stereo not given),22,26,39*,36,47*,42*
COc1ccc(OC)c(C(C)NC(=S)NC2CCCCC2)c1 (stereo not given),31,28,-2,27,42*,11
O=C(Nc1cccc(N2C(=O)C=CC2=O)c1)c1cccs1,8,-13,nt,-5,63*,57*
CCc1nc2ccc(C(=O)NCCc3ccc(OC)cc3)cc2nc1CC,1,21,8,36,40*,11
Cc1nc(Nc2nc(-c3ccccc3)cc(=O)[nH]2)nc2ccccc12,30,37,nt,10,43*,8
N/C(=N\OC(=O)Cc1ccc(-c2ccccc2)cc1)c1cccnc1,19,7,-10,19,47*,39*
CC(=O)c1cccc(NC(=O)CN2C(=O)NC(C)(C)C2=O)c1,4,5,nt,11,7,nt
CN(C)c1ccnc2sc(C(=O)c3ccc(Br)cc3)c(N)c12,29,3,-1,33,43*,9
O=C(O)/C=C/c1ccc2ccccc2n1,9,8,-1,11,8,nt
Cc1ccc(C(=O)O/N=C(\N)c2ccc(Br)cc2)cc1,23,21,6,21,-25,nt
COc1ccc(C2C=C(C34CC5CC(CC(C5)C3)C4)NC(=S)N2)cc1 (stereo not given),22,13,41,35,43*,30
CCOC(=O)C1CCN(C2=NC(=O)/C(=C/c3ccc(OC)c(OC)c3)S2)CC1,10,1,17,20,31,nt
CC1(C(=O)O)CCC(C(=O)N2CCCCC2)C1(C)C (stereo not given),-8,-9,32,4,9,nt
O=C(c1ccco1)N1CCCC(c2nc3c(nnn3Cc3cccc(Cl)c3)c(=O)[nH]2)C1 (stereo not given),0,17,2,-1,53*,-3
Cc1ccc(CS(=O)(=O)c2ccc(C(=O)N3CCN(c4ccccn4)CC3)cc2[N+](=O)[O-])cc1,15,22,12,33,47*,24
CCOc1ccc(C(=O)NC(=S)Nc2cccnc2)cc1,3,20,21,5,9,nt
CCC(Oc1ccccc1)C(=O)OCC(=O)N(CC)c1c(N)n(Cc2ccccc2)c(=O)[nH]c1=O (stereo not given),14,19,nt,15,6,nt
O=C(O)CC/C(=N\Nc1ccc(Cl)cc1)c1cccs1,10,-6,-2,36,41*,14
O=C1CC(c2ccccc2)CC(O)=C1C=Nc1ccccc1 (stereo not given),-9,26,29,25,24,nt

# Source: PubChem BioAssay (Sanford-Burnham Center for Chemical Genomics)
